# Screens (PubChem BioAssay)
# Sampled rows, rich in hits. Any-hit rate of the full collection: about 21%.
# Pf growth 96h: Primary qHTS for delayed death inhibitors of the malarial parasite plastid, 96 hour incubation; P. falciparum luciferase reporter growth, 96 h; Potency, µM (top dose mostly 28.7 µM), for inactives: at the highest dose activity change, negative = inhibition, most hits filed as inhibitors; AID 504834, 2011; actives 6.9% (n = 320,000); also: potency is read from the fitted curve at half-maximal effect; % is scaled to controls: 0 for no effect and ±100 for the full control effect
#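 Erythrocytes infected with luciferase-expressing P. falciparum were dispensed at 2% hematocrit and 0.05% parasitemia (final), then incubated with compounds 96 hours at 37 C in 5% CO2. Luminescence after detection reagent addition reported growth.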
# Cycloheximide cs: Cycloheximide Counterscreen for Small Molecule Inhibitors of Shiga Toxin. max response, %. AID 2314, 2010. actives 12% (n = 300,000). cell reporter, cycloheximide protein synthesis inhibition counterscreen; in the data active = max response mostly above about 13%, no sharp cut-off; inactive = mostly below about 14%; also: read at 38.3 µM for the half of the compounds with a filed dose; 0% is about no effect
# Shiga inhibitor: A qHTS for Small Molecule Inhibitors of Shiga Toxin. actives 9.2% (n = 290,000). inhibition, % at 38.7 µM. Vero cells, Shiga toxin protein synthesis inhibition reporter; in the data active = inhibition mostly above about 28%, no sharp cut-off; inactive = mostly below about 43%; also: 0% is about no effect
# NS1 inh: qHTS Assay for Inhibitors of Influenza NS1 Protein Function; actives 0.4% (n = 270,000); Potency, µM (top dose mostly 46.1 µM), for inactives: top-dose activity, positive = more growth; calls by dose curve; also: potency is read from the fitted curve at half-maximal effect; actives are rising curves; nearly all actives have a fitted effect of over 50% in size
#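 Read-out: OD600 growth recovery of NS1-expressing budding yeast. Cells grown overnight at 30C in -URA glucose medium, washed, resuspended and diluted 1:100 in 2% galactose assay medium, pH 6.0. Same strain lacking NS1 served as positive control.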
# SARS PLpro yeast: qHTS of Yeast-based Assay for SARS-CoV PLP | S. cerevisiae expressing SARS-CoV PLpro, growth rescue | Potency, µM (titrated, usually from 32.9 µM), inactives show top-dose activity, positive = growth rescue, actives largely listed as activators | actives 0.19% (n = 330,000) | AID 485353, 2010; calls by dose curve; also: potency is read from the fitted curve at half-maximal effect; 0% is about no effect; nearly all actives have a fitted effect of over 55% in size
# Pf growth 48h: Primary qHTS for delayed death inhibitors of the malarial parasite plastid, 48 hour incubation. P. falciparum luciferase growth in erythrocytes, 48 h. Potency, µM (doses to about 28.7 µM), for the others: top-dose activity change, negative = inhibition, usual class: inhibitors. actives 5.9% (n = 310,000). AID 504832, 2011; also: potency is read from the fitted curve at half-maximal effect; % is scaled to controls: 0 for no effect and ±100 for the full control effect
#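 A one-generation exposure of luciferase-tagged malaria parasites in RPMI 1640/Albumax erythrocyte culture, 37 C and 5% CO2. Inhibition is inferred from decreased luminescence after adding detection reagent.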
# * marks the source's active call; other numbers are inactive results; u = inconclusive; x = not tested or not shown; [ ] = another dose, or the depositor's remark. Unless noted, calls follow the shape of the dose curve; as a rule, active = well fitted inhibition curve with a large enough effect; inconclusive = small, poorly fitted or top-dose-only effect, or another doubt; inactive = no such curve, though single readings can be large or run the other way.
SMILES,Pf growth 96h,Cycloheximide cs,Shiga inhibitor,NS1 inh,SARS PLpro yeast,Pf growth 48h
COc1cc2[nH]c(=O)n(CCC(=O)N3CCN(Cc4ccc5c(c4)OCO5)CC3)c(=O)c2cc1OC,-23%,6,8,x,-4%,-23%
COc1ccc(S(=O)(=O)N(CC(=O)NCc2ccco2)c2ccc(C)cc2)cc1OC,-2%,17,7,19%,15%,-2%
Cn1c(C(=O)N2CCCC(C(=O)NCCc3ccccc3)C2)cc2sccc21 (configuration not stated),212%,18*,61*,-12%,-3%,u
Cc1ccc(S(=O)(=O)c2ccc(-n3nc(C)cc3N)cc2)cc1,-9%,-3,-9,x,-1%,6%
CCOC(=O)/C=c1\s/c(=C\c2c(OCC)ccc3ccccc23)c(=O)n1CC(=O)NCC1CCCO1 (configuration not stated),x,9,19,13%,-4%,12µM*
O=C(CCN1CCc2ccccc2C1)Nc1cccc(F)c1,4.1µM*,-1,14,-8%,-2%,2%
COc1cccc(OC)c1C(=O)NNS(=O)(=O)c1ccc2ccccc2c1,u,1,-4,5%,-5%,3%
CC(NC(=O)c1cc(-c2ccc(O)cc2)on1)c1ccccc1 (configuration not stated),x,x,x,-148%,x,x
c1cncc(-c2nnc(-c3cccnc3)nn2)c1,u,1,0,-104%,-27%,2.6µM*
CC(=NCCc1ccccc1)C1=C(O)CSC1=O,-13%,28*,14,-5%,11%,2%
CCCn1c(N)c(C(=O)CSc2nc(N)cc(=O)[nH]2)c(=O)n(C)c1=O,4.7µM*,x,x,x,-3%,u
Cc1ccc2cc3cc(C(=O)N4CCCCC4C)oc3nc2c1 (configuration not stated),45%,21*,61*,-54%,-1%,9.3µM*
Cc1cc(NC(=O)CSc2nc3c(C)cccc3cc2C#N)no1,7%,-2,3,-6%,-4%,1%
C(/CCc1ccccc1)=N\Nc1nc2ccccc2[nH]1,u,27*,47*,x,-2%,u
COc1ccc(-n2cc(C(=O)c3cc(Cl)ccc3O)cc(C#N)c2=O)cc1,7.4µM*,-7,-9,x,-4%,u
CN1CCN(CCCNc2nc3ccccc3c3nc(-c4ccccc4)nn23)CC1,x,x,x,-3%,x,x
Nc1ccc(/C=C/C(=O)c2cccs2)cc1,35%,40*,68*,-35%,-4%,321%
CN(CC(=O)Nc1ccc(Cl)c(C(F)(F)F)c1)C(=O)C1CCC1,u,x,x,x,-3%,u
Cc1ccc(S(=O)(=O)N2[C@@H](c3ccccc3F)C(C(=O)O)=CC[C@H]2c2cccc(Cl)c2)cc1,u,x,x,x,2%,u
CCOC(=O)c1csc(NNC=O)n1,40%,6,-8,11%,-3%,14%
CN(C)/C=N/c1sc2c(c1C#N)CCC2,x,43*,13,-10%,4%,0%
CC1=Nc2ccccc2N=C(NC(=O)CSc2nnnn2-c2ccccc2)C1c1ccccc1 (configuration not stated),-20%,-1,13,-10%,x,u
COc1cccc(C(=O)N(Cc2cc3cc(C)ccc3[nH]c2=O)CC2CCCO2)c1 (configuration not stated),x,8,12,1%,0%,9.3µM*
COc1ccc(N(CC(=O)NCc2ccccc2C)S(=O)(=O)c2ccccc2[N+](=O)[O-])c(OC)c1,10µM*,-2,-17,16%,-1%,u
N/C(=N\OC(=O)COc1ccc2ccccc2c1)c1cccnc1,39%,24*,52*,-9%,-21%,34%
SMILES,Pf growth 96h,Cycloheximide cs,Shiga inhibitor,NS1 inh,SARS PLpro yeast,Pf growth 48h
O=S(=O)(Nc1ccc(F)cc1)N1CCOCC1,32%,34*,4,u,0%,8%
CCCc1cc(=O)oc2cc(OCC(=O)NCCc3c[nH]c4ccccc34)ccc12,-11%,0,-2,-10%,0%,-23%
CCOC(=O)C1CCN(S(=O)(=O)c2ccc3[nH]c4c(c3c2)CCCC4)CC1,10µM*,8,4,-2%,15%,-17%
CCOC(=O)CC(=O)Nc1nc2ccccc2s1,u,14,31,-7%,0%,13%
Clc1cccc(Cl)c1COn1nnc2ccccc21,u,25*,37,-68%,-3%,x
O=C(COc1ccc(Br)cc1CO)Nc1ccc(F)cc1,-11%,9.1*,35,-2%[9.22 µM],-11%,-9%
COc1ccc(/C=C/C(=O)N2CCCc3ccccc32)cc1,67%,52*,74*,-29%,-37%,13%
CC(=O)Nc1ccc(C2CC(c3ccc(Cl)cc3)=NN2c2ccccc2)cc1 (configuration not stated),4.7µM*,9,-5,1%,-7%,x
Fc1cccc(/C=N/Nc2nc3ccccc3[nH]2)c1,u,40*,84*,-32%,-2%,0%
c1cncc(-c2nc(NCC3COc4ccccc4O3)c3ccccc3n2)c1 (configuration not stated),8.3µM*,-4,-8,-35%,-22%,x
c1ccc2c(N3CCOCC3)nc(-c3ccncc3)nc2c1,-14%,-2,-7,-2%,-19%,9.3µM*
COc1ccc(CC2(CO)CCN(Cc3cccnc3)CC2)cc1,-18%,38*,33,4%,-1%,10µM*
COc1cc2cc(CN(CCc3ccccc3C)C(=S)NCCCN(C)C)c(=O)[nH]c2cc1OC,u,-2,-14,7%,-21%,13µM*
CC(C)[C@H](NS(=O)(=O)c1ccccc1)C(=O)Nc1ccccc1N1CCOCC1,x,x,x,x,1%,x
Fc1ccc(CNc2ccccn2)cc1,-16%,20*,26*,10%,4%,9%
COC(CNC(=O)C1CCC(CNS(=O)(=O)c2c(C)cc(C)cc2C)CC1)OC (configuration not stated),2%,-3,-5,-5%,0%,-16%
